Assay outcomes as filed in PubChem BioAssay.
Sm TGR block = qHTS Assay for the Inhibitors of Schistosoma Mansoni Peroxiredoxins; Schistosoma mansoni thioredoxin glutathione reductase (TGR), Q962Y6; purified TGR, DTNB reduction, TNB absorbance 405 nm; Potency, µM (top dose mostly 114 µM), for the others: at the top dose activity change, negative = inhibition, hits mostly inhibitors; actives 3% (n = 360,000); also: potency is read from the fitted curve at half-maximal effect; nearly all actives have a fitted effect of over 60% in size
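Kinetic colorimetric format: TGR-catalysed, NADPH-driven DTNB reduction monitored via TNB absorbance. Enzyme dispensed at 20 nM; compound exposure 15 min at room temperature before reaction start.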
Giardia FBPA inh = qHTS Assay for Inhibitors of Fructose-1,6-bisphosphate Aldolase from Giardia Lamblia; A8B2U2; purified Giardia FBPA; Potency, µM (series often up to 59.6 µM), for the others: top-dose activity, negative = inhibition, hits mostly inhibitors; actives 0.71% (n = 290,000); AID 2451, 2010; also: potency is read from the fitted curve at half-maximal effect; nearly all actives have a fitted effect of over 55% in size
Target sequence (A8B2U2 whole entry, looked up): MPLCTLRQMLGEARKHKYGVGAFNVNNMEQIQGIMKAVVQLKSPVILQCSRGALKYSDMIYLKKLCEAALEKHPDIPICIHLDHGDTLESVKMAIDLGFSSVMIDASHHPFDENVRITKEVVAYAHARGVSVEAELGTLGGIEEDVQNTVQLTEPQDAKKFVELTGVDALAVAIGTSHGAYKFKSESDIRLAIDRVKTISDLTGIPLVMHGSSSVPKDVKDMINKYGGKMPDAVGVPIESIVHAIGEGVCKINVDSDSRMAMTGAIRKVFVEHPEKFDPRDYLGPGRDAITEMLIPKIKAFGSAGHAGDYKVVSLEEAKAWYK
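40 nM FBPA preincubated 10 min at RT with compound (up to 57.5 uM final), then substrate plus GAPDH/TPI/NAD/arsenate coupling and diaphorase/resazurin added. Fluorescence read after 20 min at RT, 525/598 nm.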
Pf growth 48h = Primary qHTS for delayed death inhibitors of the malarial parasite plastid, 48 hour incubation. P. falciparum luciferase growth in erythrocytes, 48 h. Potency, µM (series often up to 28.7 µM), without a hit: at the top dose activity change, negative = inhibition, hits mostly inhibitors. actives 5.9% (n = 310,000). AID 504832, 2011; also: potency is read from the fitted curve at half-maximal effect
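Erythrocytes infected with P. falciparum carrying an integrated firefly luciferase reporter (2% hematocrit, 0.1% parasitemia final) were exposed to compounds in RPMI 1640 with 0.5% Albumax at 37 C, 5% CO2. Growth inhibition was scored as reduced luminescence.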
Pf growth 96h = Primary qHTS for delayed death inhibitors of the malarial parasite plastid, 96 hour incubation; P. falciparum luciferase reporter growth, 96 h; Potency, µM (highest dose often 28.7 µM), inactives show at the top dose activity change, negative = inhibition, most hits filed as inhibitors; actives 6.9% (n = 320,000); AID 504834, 2011; also: potency is read from the fitted curve at half-maximal effect
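Erythrocytes infected with luciferase-expressing P. falciparum were dispensed at 2% hematocrit and 0.05% parasitemia (final), then incubated with compounds 96 hours at 37 C in 5% CO2. Luminescence after detection reagent addition reported growth.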
HCMV inh = qHTS Assay for inhibitors of the human cytomegalovirus (HCMV); activity change, negative = inhibition, % at 57.5 µM; actives 4.5% (n = 410,000); HFF cells, HCMV-luciferase reporter, 72 h; hits give low values; in the data active = activity change below about -60%; inconclusive = no clear call, values can overlap the other calls; inactive = above about -39%
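Compounds were evaluated in HFFs infected with an HCMV luciferase reporter virus (MOI 1 PFU/cell). Luciferase in lysates collected 72 h post infection served as the replication measure.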
The depositor's hits bear a star; ? = inconclusive; · = no result given; [ ] = dose if it differs, or a comment. An excerpt weighted towards active compounds, which were near 14% of everything screened. Unless noted, calls follow the shape of the dose curve; as a rule, active = well fitted curve in the direction sought with a large enough effect; inconclusive = small, poorly fitted or top-dose-only effect, or another doubt; inactive = no such curve, though single readings can be large; an effect the other way counts as inactive or inconclusive. % is scaled to controls: 0 for no effect and ±100 for the full control effect.

SMILES	Sm TGR block	Giardia FBPA inh	Pf growth 48h	Pf growth 96h	HCMV inh
O=C(O)c1cn[nH]c1-c1cccc([N+](=O)[O-])c1	9%	2%	18%	-5%	-18
Clc1ccc(CO/N=C(\Cn2ccnc2)c2ccc(Cl)cc2Cl)c(Cl)c1	·	3%	4.3µM*	1.9µM*	·
CCCOC(=O)C1=C(C)NC2=C(C(=O)CCC2)C1c1cccc(OC)c1OC (stereo not drawn)	7%	-5%	14%	8.3µM*	-31
Nc1c(C(O)(C(F)(F)F)C(F)(F)F)cc(C(O)(C(F)(F)F)C(F)(F)F)c2ccccc12	-23%	-16%	9.3µM*	?	·
COC(=O)Cc1ccc(NC(=O)c2ccc(Br)o2)cc1	-11%	-9%	99%	0%	-12
COc1cccc([C@@H]2CC=C(C(=O)O)[C@H](c3ccc(C)cc3)N2S(=O)(=O)c2ccc(C)cc2)c1	·	·	·	·	-24
COc1ccccc1NC(=O)CSc1ncn[nH]1	-28%	-1%	-4%	0%	-15
COc1cccc(-c2cn(C[C@H]3CC[C@@H]([C@@H]4CC[C@H](Cn5cc(-c6cccc(OC)c6)nn5)O4)O3)nn2)c1	-18%	-1%	?	7.4µM*	9
COc1ccccc1Nc1nc(N)nc(CN2CCOCC2)n1	?	-24%	·	9%	34
O=C1NC(=O)/C(=C/c2cc3c(cc2Br)OCO3)S1	4%	-9%	25%	?	26
O=[N+]([O-])C1=CC=C2C(=NC3(CCCCC3)N2O)C1=NCCO	?	7.1µM*	49%	70%	33
CCCCC(CC)CNC(=O)c1cccs1 (stereo not drawn)	-2%	6%	5.2µM*	4.7µM*	?
COc1ccc(CN2C[C@@H](CO)O[C@@H](n3cnc4c(NC5CC5)ncnc43)C2)cc1	·	·	·	·	-22
Cc1cccc(Cc2c(C)nc3nc(SCC(=O)NCc4ccco4)nn3c2C)c1	35µM*	0%	0%	5%	33
CC1(C)Cc2c(C#N)c(N3CCN(C(=O)c4ccccc4Cl)CC3)nc(-c3ccco3)c2CS1	3.5µM*	-22%	?	1.7µM*	-4
COc1ccc(/C(N)=N/OC(=O)C2CCCCC2)cc1OC	-1%	·	39%	26%	-11
O=C(CSc1ccccn1)N1CCN(c2cccc(Cl)c2)CC1	0%	-3%	0%	·	-73*
COc1ccc(C(C(=O)Nc2ccc3c(c2)OCO3)N(C)C(=O)Cc2c[nH]c3ccccc23)cc1 (stereo not drawn)	-10%	-5%	?	?	-32
Cc1ccc(N(CC(=O)N/N=C/c2ccco2)S(=O)(=O)c2ccccc2)cc1	25µM*	-2%	?	?	?
CCCN1CCC(=O)N([C@H](CSc2ccc(C)cc2)c2ccccc2)CC1	45µM*	-1%	?	?	47
CCCNC(=O)COCc1cc(-c2ccc(F)cc2)on1	9%	·	·	·	6
CC(C)(C)c1ccc(C(=O)NC2CCN(Cc3ccccc3)CC2)cc1	-3%	-3%	?	3.3µM*	?
CN(C)c1ccc(/C=c2/sc3n(c2=O)NC2(c4ccccc4)N(C)C(=O)N(C)C2(c2ccccc2)N=3)cc1 (stereo not drawn)	1%	-5%	-17%	?	·
COc1ccc(C(=O)N/C(=C\c2ccc(Cl)cc2)C(=O)NCCN2CCOCC2)cc1	·	·	·	·	-1
CC(C)(C)NC(=O)C(c1cccs1)N(CC1CCCO1)C(=O)c1ccc(-c2ccccc2)[nH]1 (stereo not drawn)	8%	1%	13µM*	478%	?
COc1cc(-c2nc(SCC(=O)Nc3ccc4c(c3)OCO4)c(-c3ccccc3)[nH]2)cc(OC)c1OC	-5%	·	·	·	?
CCCN(CCC)C(=O)[C@@H](CCC(=O)O)NC(=O)c1ccccc1	·	0%[21.7 µM]	0%	-12%	·
OCCN1C2=NCCCN2c2ccccc21	-1%	-25%	0%	7.4µM*	25
COc1cccc(CC(=O)N2CCCC(CO)(Cc3ccc(F)cc3F)C2)c1 (stereo not drawn)	3%	4%	-9%	8.3µM*	12
